A selection: hits, their analogues and other compounds. The true share with any hit is near 1.6%.
KCNQ2 inh – KCNQ2 (rat) channel inhibition | CHO-K1 KCNQ2, FluxOR thallium flux, 20 min; stronger effect = lower value | B-score at 10 µM | O88943 | AID 2156 | 1.1% of 310,000 active;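 active = fluorescence ratio B-score at most minus 3 library SDs, with starting brightness B-score within 2 library SDs, cut at about -5.5 in these data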
Target sequence (O88943 whole entry, looked up): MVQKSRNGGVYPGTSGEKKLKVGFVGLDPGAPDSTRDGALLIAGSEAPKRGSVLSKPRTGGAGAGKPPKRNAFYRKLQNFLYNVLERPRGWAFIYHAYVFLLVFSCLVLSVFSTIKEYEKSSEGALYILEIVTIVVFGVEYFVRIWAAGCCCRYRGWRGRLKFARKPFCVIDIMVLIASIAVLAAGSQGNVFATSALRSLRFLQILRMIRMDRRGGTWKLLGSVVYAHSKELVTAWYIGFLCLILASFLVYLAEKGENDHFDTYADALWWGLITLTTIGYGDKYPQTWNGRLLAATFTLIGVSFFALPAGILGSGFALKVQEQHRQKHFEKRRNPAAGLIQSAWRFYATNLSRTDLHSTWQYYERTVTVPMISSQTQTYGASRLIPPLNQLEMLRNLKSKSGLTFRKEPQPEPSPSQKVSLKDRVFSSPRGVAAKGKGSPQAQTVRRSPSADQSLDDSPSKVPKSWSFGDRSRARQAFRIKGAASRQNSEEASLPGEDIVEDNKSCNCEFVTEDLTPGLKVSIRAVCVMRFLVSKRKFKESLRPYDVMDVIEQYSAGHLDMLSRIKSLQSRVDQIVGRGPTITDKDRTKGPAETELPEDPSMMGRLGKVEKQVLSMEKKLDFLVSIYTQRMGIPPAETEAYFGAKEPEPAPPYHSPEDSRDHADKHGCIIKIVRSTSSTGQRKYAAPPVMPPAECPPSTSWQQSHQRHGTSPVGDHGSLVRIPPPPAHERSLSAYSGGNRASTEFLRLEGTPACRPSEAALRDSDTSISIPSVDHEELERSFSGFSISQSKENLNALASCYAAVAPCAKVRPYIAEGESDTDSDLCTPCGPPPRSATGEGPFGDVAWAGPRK
KCNQ2 enhance – enhances the rat KCNQ2 potassium channel. 0.54% of 310,000 active. B-score at 10 µM. O88943. CHO-K1 KCNQ2, FluxOR thallium flux fluorescence; stronger effect = higher value;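 active = fluorescence ratio B-score at least 3 SD of library B-scores, with initial fluorescence B-score within 3 of them, cut at about 5.3 in these data; same plate scores as AID 2156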;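 also: B-score of peak minus minimum over baseline fluorescence ratio after K+ and Tl+ stimulus; positive B-score means potentiation of KCNQ2 with more thallium influx and brighter signal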
Starred values were filed as active, the others as inactive; i = inactive; . = no result given.

SMILES | KCNQ2 inh | KCNQ2 enhance
COc1cc2[nH]c(C(=O)NCCc3ccccc3)cc2c(OC)c1OC | i | 0.23
O=C(/C=N/O)NCC1CCNCC1 | i | .
COC(=O)c1cc(-c2cccs2)nn1-c1ccccc1 | i | 0.05
CC(/C=C1\SC(=S)N(NS(=O)(=O)c2ccc(C)cc2)C1=O)=C\c1ccccc1 | i | 21*
Cc1ccccc1C(=O)Nc1ccccc1NC(=O)c1ccccc1Br | i | .
CCN(CC)C(=O)c1sc2nc(-c3cccs3)cc(-c3ccc(Cl)cc3)c2c1N | -6.9* | -6.9
Cc1ccc2nc(SCC(=O)c3cc(C)n(C)c3C)[nH]c2c1 | i | .
CCCCCN(C(=O)CCC(=O)OCC(=O)N1CCCCC1)c1c(N)n(CCCC)c(=O)[nH]c1=O | i | .
CCCN(CC1CC1)C(=O)COc1ccccc1C(=O)NCc1ccccc1 | -7.7* | -7.7
O=c1c2ccccc2ncn1-c1ccccc1F | i | 1.4
CCc1ccc(NC(=O)c2ccccc2Br)cc1 | i | .
Cc1ccc(Nc2nc(-c3ccc(C)cc3)c(CC(=O)O)s2)cc1 | i | 1.7
COC(=O)/C(=C\c1cc(OC)c(OC)c(OC)c1)c1nc2ccccc2[nH]1 | i | .
COc1ccccc1NC(=O)N1CCCC(c2nc3c(nnn3Cc3ccc(C)cc3)c(=O)[nH]2)C1 (configuration not stated) | -6.2* | -6.2
COC(=O)c1ccc(NC(=S)NC(=O)c2c(Cl)cnn2C)cc1 | i | 0.64
O=c1cc(CN2CCN(S(=O)(=O)c3ccc4c(c3)OCCO4)CC2)c2ccc(O)cc2o1 | -5.6* | -5.6
Cc1nn(CCO)c2c1C(=O)CCC2 | i | .
CCN(CC)C(=O)C(=O)c1cn(CCOc2ccccc2)c2ccccc12 | -7.3* | -7.3
COc1ccc(/C=C/C(=O)N(CC(C)C)CC(C)C)cc1Br | -5.9* | -5.9
O=C(NCc1ccccc1)c1ccc(F)c(S(=O)(=O)N2CCOCC2)c1 | i | .
N#CC(C(=O)NCCc1ccccc1)c1nc2ccccc2nc1N1CCCCC1 (configuration not stated) | i | .
CCC(C(=O)NCc1ccco1)N(C(=O)CNS(=O)(=O)c1ccccc1)c1ccc(OC)cc1 (configuration not stated) | -5.8* | -5.8
Fc1ccc(-c2ccc(/C=N\n3cnnc3)o2)cc1Cl | i | 0.52
COc1ccc(/C=C2\C(=O)N(Cc3ccc(F)cc3)CC(=O)N2Cc2ccccc2)cc1 | -6.1* | -6.1
CCCc1cc(-c2[nH]ncc2-c2ccc3c(c2)OCCCO3)c(O)cc1O | -8.5* | -8.5
SMILES | KCNQ2 inh | KCNQ2 enhance
OC[C@H]1O[C@@H](n2cnc3c(NC4CCCC4)ncnc32)[C@H](O)[C@@H]1O | i | 0.1
CCN(CC)CCSc1nnc2c3ccccc3n(CCc3ccccc3)c2n1 | i | .
COc1ccc(N2CCN(c3nc4c(c(=O)n(C)c(=O)n4C)n3Cc3ccccc3)CC2)cc1 | i | .
CCCCCC[C@@H]([C@@H](C)O)n1cnc2c(N)ncnc21 | i | 0.81
Cn1nnnc1SCc1nc2ccccc2[nH]1 | i | 0.24
COc1ccc(C2C(C(=O)c3ccco3)=C(O)C(=O)N2CCOCCO)cc1OC (configuration not stated) | i | 0.6
N/C(Cc1ccc([N+](=O)[O-])cc1)=N\OC(=O)c1ccccc1F | i | 0.42
CCOC(=O)N1CCC(n2c(SCC(=O)NCc3ccccc3)nc3ccccc3c2=O)CC1 | i | .
Cc1cc(C)nc(SCc2nnc(SCc3ccc([N+](=O)[O-])cc3)n2Cc2ccco2)n1 | -5.8* | -5.8
CCc1ccc2[nH]c(=O)c(CN(Cc3ccco3)C(=S)NCC3CCCO3)cc2c1 (configuration not stated) | i | .
COc1cc(C(=O)NC(=S)N(C)Cc2ccccc2)cc(OC)c1OC | i | .
COC(=O)CN(c1nc(C)cc(OC)n1)S(=O)(=O)c1ccc(C)cc1 | i | 2.2
CC1(C)CC(=O)C(=Cc2cn(CCC#N)nc2-c2ccc(F)cc2)C(=O)C1 | i | 6.5*
Cc1ccc(NC(=O)[C@H](Cc2c[nH]c3ccccc23)NC(=O)[C@@H]2Cc3ccccc3CN2)c(C)c1 | -6.7* | -6.7
CCn1c(-c2cc(-c3ccc(C)cc3)nc3ccccc23)n[nH]c1=S | i | .
Nc1nc(SCC(=O)N2CCOCC2)[nH]c(=O)c1-c1ccccc1 | i | 1.5
CCn1c(C)c(C)c2cc(C(=O)Nc3cccc(Cl)c3)ccc21 | -6.6* | -6.6
Cc1ccc2nc3sc(C(=O)NCc4ccco4)c(N)c3cc2c1 | i | 1.2
CCOC(=O)c1cc(NC(=O)N2CCCc3ccccc32)c(C)nc1C | i | 0.17
C[C@@H](NCCc1ccc(O)cc1)[C@@H](O)c1ccc(O)cc1 | i | 0.08
COC(=O)Cc1ccc(NC(=S)NCCC(C)C)cc1 | i | .
COc1ccc(S(=O)(=O)N2CCCCCC2)cc1NC(=O)c1c2c(nc3ccccc13)CCN(Cc1ccccc1)C2 | i | .
Cc1cc(C)c2nc(N(CCN(C)C)C(=O)c3ccc4ccccc4c3)sc2c1 | -6* | -6
Cc1ccc(S(=O)(=O)c2ccc([N+](=O)[O-])cn2)cc1 | -6* | -6
CC(C)c1ccc(/C=C/C(=O)n2nnc3ccccc32)cc1 | -6.2* | -6.2
SMILES | KCNQ2 inh | KCNQ2 enhance
COc1ccc(Br)cc1CNC(=O)c1ccc2c(c1)N(C)CCS2 | -6.4* | -6.4
O=C(/C=C/c1cccnc1)c1ccc(O)cc1 | i | .
COc1ccc(C=C2C=C(C(C)(C)C)C(=O)C(C(C)(C)C)=C2)cc1OC | i | .
CCCCc1ccc(NC(=O)COCC)cc1 | i | 1.3
CCOc1ccccc1NC(=O)C(OC(=O)c1ccc(CC)cc1)c1ccccc1 (configuration not stated) | -6.4* | -6.4
Cn1c(=O)[nH]c(=O)c2c1nc(SCC(N)=O)n2Cc1cccc(Br)c1 | i | .
Cc1cccc(C(=O)NNC(=O)c2ccccc2O)c1 | i | .
COc1ccccc1NC(=O)c1ccc2c(c1)N(CC(=O)NC(C)(C)C)C(=O)C(C)(C)O2 | i | .
Cc1cc(=O)c2cc(Br)ccc2n1CC(=O)NCc1ccccc1 | -8.3* | -8.3
COc1ccc(CC(=O)Nc2ccc(C(N)=O)cc2)cc1 | i | 0.12
O=[N+]([O-])c1ccc(C2(O)CN(c3ccccc3)C3=[N+]2CCS3)cc1 (configuration not stated) | -6.5* | -6.5
COc1ccc(-n2cc(CNCCc3cscn3)c(-c3ccccc3Cl)n2)cc1 | i | .
O=c1nc2n(c3ccc([N+](=O)[O-])cc13)CCCCC2 | i | .
O=C(CSc1nc(N2CCCCC2)nc(N2CCCCC2)n1)N1CCN(c2ccccc2)CC1 | i | 19*
CSc1nsc(/C=C/Nc2ccc(Cl)cc2)c1C#N | i | 1.1
CC(C)CN1CCC(=O)N([C@H](CSc2ccccc2)Cc2ccccc2)CC1 | -5.7* | -5.7
Cc1ccc(Cc2c(C)[nH]c(=S)[nH]c2=O)cc1 | i | .
NC(CSCc1cccc(Br)c1)C(=O)O (configuration not stated) | -6* | -6
